# What was measured:
# Type in all cases: functional
# [1] = molecular target: Solute carrier family 2, facilitated glucose transporter member 1 (Homo sapiens) (UniProt P11166); test: ST_JUDE_LEISH: Cytotoxicity at 2uM final concentration against transgenic Leishmania Mexicana promastigotes LmGLUT1 that are glucose transport deficient and complemented with the human glucose transporter GLUT1. Activity is measured by DNA content using SYBR green in vitro
# [2] = molecular target: Hexose transporter 1 (Plasmodium falciparum) (UniProt O97467); test: ST_JUDE_LEISH: Cytotoxicity at 2uM final concentration against transgenic Leishmania Mexicana promastigotes LmPfHT that are glucose transport deficient and complemented with the Plasmodium falciparum hexose transporter. Activity is measured by DNA content using SYBR green in vitro
# [3] = molecular target: Glucose transporter (Leishmania mexicana) (UniProt O61059); test: ST_JUDE_LEISH: Cytotoxicity at 2uM final concentration against transgenic Leishmania Mexicana promastigotes LmGT2 that are glucose transport deficient and complemented with the L. Mexicana glucose transporter 2. Activity is measured by DNA content using SYBR green in vitro
# Solute carrier family 2, facilitated glucose transporter member 1 (Homo sapiens), sequence (P11166 whole entry): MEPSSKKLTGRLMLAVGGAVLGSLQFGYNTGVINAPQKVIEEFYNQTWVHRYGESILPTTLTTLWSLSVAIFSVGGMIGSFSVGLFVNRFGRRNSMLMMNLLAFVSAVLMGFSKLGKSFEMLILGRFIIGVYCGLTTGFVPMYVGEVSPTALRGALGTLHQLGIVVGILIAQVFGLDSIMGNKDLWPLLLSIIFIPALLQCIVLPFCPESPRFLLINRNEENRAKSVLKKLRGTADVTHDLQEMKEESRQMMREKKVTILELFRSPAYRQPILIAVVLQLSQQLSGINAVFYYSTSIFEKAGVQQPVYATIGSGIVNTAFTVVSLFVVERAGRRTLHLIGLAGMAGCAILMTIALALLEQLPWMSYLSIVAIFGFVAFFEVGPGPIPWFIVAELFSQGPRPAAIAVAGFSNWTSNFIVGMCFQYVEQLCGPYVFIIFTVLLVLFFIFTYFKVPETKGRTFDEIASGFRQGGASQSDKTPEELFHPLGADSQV
SMILES,inhibition [1] [%],inhibition [2] [%],inhibition [3] [%]
O=C(NCc1cccc(Br)c1)c1ccc(CNC2CCN(Cc3ccccc3)CC2)cc1,5.34,1.61,5.37
COCCCNc1nc2cc(OC)c(OC)cc2c2nc(-c3ccccc3)nn12,2.53,1.16,0.85
CS(=O)(=O)CCNc1nccc(N2CCc3ncnc(Nc4ccc(OCc5cccc(F)c5)c(Cl)c4)c3C2)n1,-1.94,-1.97,-1.99
Nc1ncc(-c2ccc(F)c(Cl)c2)c(N)n1,1.16,4.76,1.32
CC(C)CN1C(=O)c2ccccc2C(C(=O)Nc2cccc(C#N)c2)C1c1cccs1 (configuration not stated),-0.23,-1.39,-1
CC1(C)C(=O)Nc2ccc3c(c21)CC1SC(=O)NN=C31 (configuration not stated),-0.91,0.11,0.01
Cn1cncc1C(=O)Nc1cccc(-c2cccc(-c3nc4cc(C(F)(F)F)ccc4[nH]3)c2)c1,-1.02,2.87,-0.89
COc1ccc(NC(=O)/C=C/c2ccccc2Cl)cc1OCCN1CCC(N2CCN(C)CC2)CC1,4.65,6.39,0.87
CCn1nc(C(=O)NC2CCOc3ccccc32)c2ccccc2c1=O (configuration not stated),-1.12,-0.92,-3.49
COc1ccc2ccccc2c1CCCCN1CCN(CC(c2ccc(F)cc2)N2CCC(N3CCCC3)CC2)CC1 (configuration not stated),3.25,3.63,7.05
COc1ccc(C2CCN(CCN3CCC(NC(=O)c4cccc(-c5ccncc5)c4)CC3)CC2)c(OC)c1,1.32,0.37,0.47
N=C(N)NN=Cc1ccc2c(ccc3ccccc32)c1,7.03,8.19,3.76
FC(F)(F)c1ccc2c(C=Cc3ccncc3)c[nH]c2c1,3.67,3.37,4.76
CN(CCS(C)(=O)=O)Cc1ccc(-c2ccc3ncnc(Nc4ccc(OCc5cccc(F)c5)c(Cl)c4)c3c2)o1,2.97,0.92,-0.85
COc1ccc(Oc2ccc(-c3c(O)cc(C)nc3C)cc2)cc1,2.96,3.75,1.27
COc1ccc(NC(=O)[C@H](CC(C)C)Nc2cc(C)nc(NCc3cccc(C)c3)n2)cc1,9.89,9.82,7.22
Cc1ccc(F)cc1S(=O)(=O)N1CCCCC(c2ccc(C(F)(F)F)cc2)=N1,7.48,5.61,8.34

SMILES,inhibition [1] [%],inhibition [2] [%],inhibition [3] [%]
CC(=O)Nc1ccc(CNCCc2ccc(NC(=O)c3cc(Cl)cc(Cl)c3)cc2)cc1,-0.73,0.23,-1.09
Cc1cccc(Nc2nc(NCCCCN)nc3cc[nH]c(=O)c23)c1,6.92,6.97,4.49
COc1ccc(NC(=O)c2ccc(-c3nc(-c4cccc(C(F)(F)F)c4)cs3)cc2)cc1N1CCN(C)CC1,0.87,1.59,2.01
CCNc1cc(C(=O)N[C@@H](Cc2ccccc2)[C@H](O)CNC2(CC)CC2)cc(N2CCCCS2(=O)=O)c1,-3.85,2.01,-2.45
O=C(Nc1cccnc1)c1ccc(-c2cc3ccncc3cc2OC2CCNCC2)s1,2.38,2.54,2.16
CN1CCN(CCCCNc2c3ccccc3nc3ccccc23)CC1,23,11.7,14.6
N#Cc1ccc(C=Cc2nccc3c2[nH]c2ccccc23)cc1,10.9,9.49,9.13
COc1cccc(C(=O)N2CCN(Cc3cccc(NC(=O)c4cccs4)c3)CC2)c1,2.14,2.18,5.14
CC(=O)Nc1ccc(S(=O)(=O)Nc2c(C)cc(Cc3cnc(N)nc3N)cc2C)cc1,-0.22,0.02,-0.69
CC1C(c2cccc(Cl)c2)OCC(C)(C)N1C(=O)CCN1CCCCC1 (configuration not stated),-1.47,-0.69,-1.56
COc1ccc(Nc2nc(N3CCCC3)c3ccccc3n2)cc1,17.6,19.6,14.3
O=S(=O)(Nc1cccc(CCN2CCC(N3CCCCC3)CC2)c1)c1ccc(-c2ccccc2)cc1,3.35,5.01,3.57
Cc1cc(C(=O)Nc2ccc(-c3nc4ccccc4[nH]3)cc2)ccc1[N+](=O)[O-],3.49,1.97,-1.54
COc1cccc(C2CCCN(CCCCNC(=O)c3ccc(NC(=O)c4ccc(Cl)cc4)cc3)C2)c1 (configuration not stated),2.97,4.25,3.02
CCN(CCCN1CCCCC1)c1cc(C)nc(Nc2ccc(C)c(C)c2)n1,4.78,5.75,4.45
CCc1ccc(Cc2cnc3nc(N)nc(N)c3c2C)cc1,8.4,13.2,8.26
CCOC(=O)c1c(CN2CCCC2)n(-c2ccccc2)c2cc(Br)c(O)cc12,17,14,16.7
